For some assays here: Entries with a potency or affinity are not part of this list. Activity calls are given as the source filed them. Unless noted, how the calls were made is not given here.
Experiments:
[1] = antimalarial activity against Dd2 strain (AID 2302;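 active means growth inhibition above 50% at the single 2 µM test dose, taken to imply half-maximal potency below 2 µM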;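 further: 0% = DMSO untreated growth and 100% = chloroquine plus artemisinin killed control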); conditions: P. falciparum Dd2 in RBCs, LDH growth readout, 72 h; at 2 µM; hits give high values
[2] = HepG2 cytotoxicity, primary screen, cytotoxicity control for P. falciparum antimalarial project, cell-based, ATP luminescence (AID 2303;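 active means inhibition above 50%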;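 further: 0% = DMSO wells and 100% = digitonin-killed cells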); conditions: HepG2 viability, 24-48 h, at 10 µM, hits give high values
[3] = target: L-lactate dehydrogenase (Plasmodium falciparum (isolate CDC / Honduras)) (UniProt Q27743); assay: PfLDH activity inhibition – cell lysate, 3D7 strain, counter-screen for P. falciparum growth inhibition project (AID 2304);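 further: 0% = vehicle and 100% = reference inhibitor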; conditions: P. falciparum 3D7 crude extract, LDH APAD/NBT absorbance; at 2 µM; hits give high values
[4] = inhibition of 3D7 malaria parasite growth – strain 3D7 (AID 2306);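 further: 0% = DMSO wells and 100% = chloroquine plus artemisinin control wells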; conditions: P. falciparum 3D7 erythrocytic growth, LDH absorbance, 72 h; at 2 µM; hits give high values
[5] = target: Calcium-dependent protein kinase 1 (Plasmodium falciparum (isolate 3D7)) (UniProt P62344); assay: PfCDPK1 kinase inhibitors, biochemical, TCAMS library (AID 1159585; cut-off not given, nearly all actives have IC50 up to about 0.98 µM;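 further: inhibitors leave more ATP so luminescence rises with inhibition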); conditions: recombinant PfCDPK1, Kinase-Glo ATP depletion luminescence
[6] = target: Plasmodium falciparum protein kinase 6 (PK6, PF3D7_1337100) (UniProt Q8IDW1); assay: PfPK6 kinase inhibitors, biochemical, TCAMS library (AID 1159586); conditions: recombinant PfPK6, Kinase-Glo ATP depletion luminescence
[7] = target: Protein kinase 7 (PK7), Plasmodium falciparum 3D7 (PF3D7_0213400) (UniProt Q7YTF7); assay: inhibition of Plasmodium PK7 catalytic activity – biochemical, TCAMS antimalarial set, Kinase-Glo luminescence (AID 1159587); conditions: recombinant PfPK7, Kinase-Glo ATP depletion luminescence
[8] = target: Calcium-dependent protein kinase 4 (Plasmodium falciparum (isolate 3D7)) (UniProt Q8IBS5); assay: PfCDPK4 kinase inhibitors, biochemical, TCAMS library (AID 1159588; cut-off not given, nearly all actives have IC50 up to about 0.91 µM); conditions: recombinant PfCDPK4, Kinase-Glo ATP depletion luminescence
Sequence of Calcium-dependent protein kinase 4 (Plasmodium falciparum (isolate 3D7)) (Q8IBS5 whole entry, looked up): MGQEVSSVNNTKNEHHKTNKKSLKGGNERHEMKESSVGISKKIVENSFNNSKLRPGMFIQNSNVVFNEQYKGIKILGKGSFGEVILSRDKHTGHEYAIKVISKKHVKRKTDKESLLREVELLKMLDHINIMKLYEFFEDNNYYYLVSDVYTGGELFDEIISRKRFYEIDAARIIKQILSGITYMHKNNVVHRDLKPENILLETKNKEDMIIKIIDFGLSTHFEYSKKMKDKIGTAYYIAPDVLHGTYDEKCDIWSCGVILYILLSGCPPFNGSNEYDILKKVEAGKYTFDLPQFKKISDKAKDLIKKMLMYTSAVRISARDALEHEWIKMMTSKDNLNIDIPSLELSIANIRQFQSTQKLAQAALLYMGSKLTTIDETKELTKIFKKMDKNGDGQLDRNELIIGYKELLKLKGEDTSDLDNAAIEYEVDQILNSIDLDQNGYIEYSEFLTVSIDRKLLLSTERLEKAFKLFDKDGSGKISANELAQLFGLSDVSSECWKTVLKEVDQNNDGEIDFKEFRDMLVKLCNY

Sequence of L-lactate dehydrogenase (Plasmodium falciparum (isolate CDC / Honduras)) (Q27743 whole entry, looked up): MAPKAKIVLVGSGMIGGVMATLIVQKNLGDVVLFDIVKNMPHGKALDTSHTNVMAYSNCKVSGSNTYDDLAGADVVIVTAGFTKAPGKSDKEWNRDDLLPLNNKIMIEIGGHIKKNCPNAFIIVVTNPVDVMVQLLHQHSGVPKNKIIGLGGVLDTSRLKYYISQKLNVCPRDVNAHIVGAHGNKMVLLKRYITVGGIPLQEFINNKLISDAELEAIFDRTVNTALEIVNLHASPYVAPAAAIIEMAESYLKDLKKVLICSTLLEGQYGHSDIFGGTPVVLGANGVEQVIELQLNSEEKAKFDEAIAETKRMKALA
Sequence of Protein kinase 7 (PK7), Plasmodium falciparum 3D7 (PF3D7_0213400) (Q7YTF7 1-343): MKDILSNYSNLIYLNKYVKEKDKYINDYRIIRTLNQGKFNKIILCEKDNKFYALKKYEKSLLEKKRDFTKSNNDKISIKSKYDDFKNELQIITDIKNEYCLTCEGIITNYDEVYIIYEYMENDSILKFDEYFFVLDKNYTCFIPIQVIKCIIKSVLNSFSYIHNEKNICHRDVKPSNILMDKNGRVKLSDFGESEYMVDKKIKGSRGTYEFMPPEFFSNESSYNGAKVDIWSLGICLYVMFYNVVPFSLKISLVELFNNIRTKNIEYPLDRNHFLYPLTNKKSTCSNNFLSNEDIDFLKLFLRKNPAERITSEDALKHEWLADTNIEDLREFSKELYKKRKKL
Sequence of Plasmodium falciparum protein kinase 6 (PK6, PF3D7_1337100) (Q8IDW1 1-305): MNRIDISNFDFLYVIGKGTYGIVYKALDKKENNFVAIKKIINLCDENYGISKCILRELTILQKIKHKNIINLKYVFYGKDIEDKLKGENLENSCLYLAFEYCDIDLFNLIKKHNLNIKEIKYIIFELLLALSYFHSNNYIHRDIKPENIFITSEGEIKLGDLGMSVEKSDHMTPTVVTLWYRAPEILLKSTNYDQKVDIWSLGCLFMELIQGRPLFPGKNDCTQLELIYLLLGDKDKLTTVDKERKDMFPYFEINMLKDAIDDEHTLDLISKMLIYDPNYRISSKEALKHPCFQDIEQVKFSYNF
Sequence of Calcium-dependent protein kinase 1 (Plasmodium falciparum (isolate 3D7)) (P62344 whole entry, looked up): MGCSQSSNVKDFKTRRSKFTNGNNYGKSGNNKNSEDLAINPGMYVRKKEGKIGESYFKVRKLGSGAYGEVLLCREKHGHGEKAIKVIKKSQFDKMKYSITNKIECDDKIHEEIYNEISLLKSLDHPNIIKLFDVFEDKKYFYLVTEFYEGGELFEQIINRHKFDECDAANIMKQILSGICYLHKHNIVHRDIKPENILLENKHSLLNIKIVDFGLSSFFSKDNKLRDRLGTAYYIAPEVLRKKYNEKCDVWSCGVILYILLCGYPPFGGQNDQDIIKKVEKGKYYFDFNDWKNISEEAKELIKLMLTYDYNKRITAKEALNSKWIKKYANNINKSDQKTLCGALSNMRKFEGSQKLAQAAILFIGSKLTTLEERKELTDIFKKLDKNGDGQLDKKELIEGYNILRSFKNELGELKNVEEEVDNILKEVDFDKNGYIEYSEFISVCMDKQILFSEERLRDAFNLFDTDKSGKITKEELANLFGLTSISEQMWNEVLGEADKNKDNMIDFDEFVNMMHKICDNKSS

O=C(NCC1CCN(Cc2ccc3c(c2)OCCO3)C1)c1cc(-c2ccccc2F)cs1 (configuration not stated)
active: growth inhibition [4] 95%
inactive: growth inhibition [1] -1% | inhibition [2] 18% | inhibition [3] 4% | outcome [5] | outcome [6] | outcome [7] | outcome [8]

c1ccc2[nH]c(CN(Cc3nc4ccccc4[nH]3)Cc3nc4ccccc4[nH]3)nc2c1
inactive: inhibition [2] 39% | inhibition [3] -2% | outcome [5] | outcome [6] | outcome [7] | outcome [8]
active: growth inhibition [1] 86% | growth inhibition [4] 81%

Cc1cc2nc(-c3ccc(C(=O)NCc4ccc(C(C)(C)C)cc4)cc3)[nH]c2cc1C
active: growth inhibition [1] 59% | growth inhibition [4] 101%
inactive: inhibition [2] 3% | inhibition [3] -3% | outcome [5] | outcome [6] | outcome [7] | outcome [8]

N#Cc1cccc(-c2nc(NCc3cccc(C(F)(F)F)c3)nn2-c2cccc(C(F)(F)F)c2)c1
inactive: inhibition [2] 12% | inhibition [3] 3% | outcome [5] | outcome [6] | outcome [7] | outcome [8]
active: growth inhibition [1] 88% | growth inhibition [4] 94%

CCCCCCN1CCCN(Cc2ccc(C(=O)Nc3ccc(C(C)(C)C)cc3)cc2)CC1
active: inhibition [2] 53% | growth inhibition [4] 100%
inactive: growth inhibition [1] 32% | inhibition [3] -3% | outcome [5] | outcome [6] | outcome [7] | outcome [8]

COc1cccc(C(=O)NC(c2ccc(Cl)cc2Cl)c2cc(Cl)c3cccnc3c2O)c1 (configuration not stated)
active: growth inhibition [1] 76% | growth inhibition [4] 100%
inactive: inhibition [2] 37% | inhibition [3] -8% | outcome [5] | outcome [6] | outcome [7] | outcome [8]

Cc1cccc2[nH]c(-c3cccc(-c4cccc(NC(=O)C(C)CN(C)C)c4)c3)nc12 (configuration not stated)
inactive: inhibition [2] 16% | inhibition [3] -3% | outcome [5] | outcome [6] | outcome [7] | outcome [8]
active: growth inhibition [1] 97% | growth inhibition [4] 101%

CC(=O)Nc1ncc(C(=O)Nc2cccc(-c3ccc(-c4nc5ccc(C(F)(F)F)cc5[nH]4)s3)c2)s1
active: growth inhibition [1] 99% | inhibition [2] 90% | growth inhibition [4] 101%
inactive: inhibition [3] 5% | outcome [5] | outcome [6] | outcome [7] | outcome [8]

COC(=O)c1ccc(CN2CCC(N(Cc3cccc(Oc4ccccc4)c3)S(=O)(=O)c3ccc(NC(C)=O)cc3)CC2)cc1
inactive: inhibition [2] -1% | inhibition [3] -6% | outcome [5] | outcome [6] | outcome [7] | outcome [8]
active: growth inhibition [1] 86% | growth inhibition [4] 82%

CC(C)(Oc1c(C2CCN(CCCCNC(=O)c3ccc(-c4ccc(C#N)cc4)cc3)CC2)ccc2c1CCCC2)C(N)=O
inactive: inhibition [2] 34% | inhibition [3] 6% | outcome [5] | outcome [6] | outcome [7] | outcome [8]
active: growth inhibition [1] 82% | growth inhibition [4] 100%

O=C(Nc1ccc(OCc2ccccc2)cc1)c1nc2ccccc2nc1Cl
active: growth inhibition [1] 95% | growth inhibition [4] 96%
inactive: inhibition [2] 48% | inhibition [3] 3% | outcome [5] | outcome [6] | outcome [7] | outcome [8]

COc1ccc(COc2cc(NCCCN)nc3ccccc23)cc1
inactive: growth inhibition [1] 5% | inhibition [2] 3% | inhibition [3] -4% | outcome [5] | outcome [6] | outcome [7] | outcome [8]
active: growth inhibition [4] 101%

COc1cc(Nc2ccnc3cc(-c4nccs4)ccc23)ccc1OCCCc1nc2ccccc2[nH]1
inactive: inhibition [3] 5% | outcome [5] | outcome [6] | outcome [7] | outcome [8]
active: growth inhibition [1] 68% | inhibition [2] 100% | growth inhibition [4] 100%

c1ccc(-c2nc3ccccc3[nH]2)c(Nc2ccnc3cc(-c4nccs4)ccc23)c1
inactive: inhibition [2] -4% | inhibition [3] 3% | outcome [5] | outcome [6] | outcome [7] | outcome [8]
active: growth inhibition [1] 98% | growth inhibition [4] 101%

O=C(Nc1ccc(C(F)(F)F)cc1)NC1CCN(CCCCCNC(=O)[C@@H]2C[C@H]2c2ccc(Cl)c(Cl)c2)CC1
inactive: growth inhibition [1] 45% | inhibition [2] 41% | inhibition [3] -7% | outcome [5] | outcome [6] | outcome [7] | outcome [8]
active: growth inhibition [4] 101%

CNc1ccc(CNCc2cccc(-c3ccc(-c4nc5ccc(C(F)(F)F)cc5[nH]4)cc3)c2)cc1
active: growth inhibition [1] 100% | growth inhibition [4] 101%
inactive: inhibition [2] 21% | inhibition [3] 0% | outcome [5] | outcome [6] | outcome [7] | outcome [8]

Oc1ccc(CCNCCCCCCNCCCc2ccc(Cl)cc2)cc1O
active: growth inhibition [4] 87%
inactive: growth inhibition [1] 3% | inhibition [2] 13% | inhibition [3] -2% | outcome [5] | outcome [6] | outcome [7] | outcome [8]

COc1ccc(Cn2c(Nc3cccc(C(F)(F)F)c3)nc3cc(C(=O)NCCN4CCCC4)ccc32)cc1Cl
inactive: inhibition [2] 11% | inhibition [3] 2% | outcome [5] | outcome [6] | outcome [7] | outcome [8]
active: growth inhibition [1] 54% | growth inhibition [4] 97%

CC(C)n1c(C2CCN(CC3CCN(C(=O)/C=C/c4ccc(Cl)c(Cl)c4)CC3)CC2)nc2ccccc21
active: growth inhibition [4] 94%
inactive: growth inhibition [1] 7% | inhibition [2] 36% | inhibition [3] 2% | outcome [5] | outcome [6] | outcome [7] | outcome [8]

From PubChem BioAssay
